Potency and outcome data for 8 molecules are collected here from PubChem BioAssay (Tox21).

Assay [1] deals with Aryl hydrocarbon receptor (Homo sapiens) (UniProt P35869). Put plainly: qHTS assay to identify small molecule that activate the aryl hydrocarbon receptor (AhR) signaling pathway (AID 743085).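 For activation: HG2L7.5c1 human HepG2 liver cells with stably integrated DRE-driven firefly reporter; series mostly up to about 70 µM.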 Note: nearly all actives have a fitted effect of over 15% in size. Note: potency is the fitted concentration of half-maximal effect. Put shortly:
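Luminescence (ONE-Glo) from a dioxin-responsive-element luciferase reporter in HG2L7.5c1 HepG2 cells after 24 hr compound exposure at 37C; viability measured by CellTiter-Fluor fluorescence beforehand.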
(In general: qHTS replaces the single test concentration by a dilution series.)

The nature of assay [2]: qHTS assay to identify small molecule that activate the aryl hydrocarbon receptor (AhR) signaling pathway - cell viability counter screen (AID 743086). Note: series mostly up to about 70 µM; nearly all actives have a fitted effect of over 45% in size. The essentials: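 Cytotoxicity counter screen: CellTiter-Fluor signal (30 min, 37 C) in 4000 HepG2 cells/well carrying the DRE-luciferase reporter, following 24 h compound exposure at 37 C.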
A short description of assay [3]: qHTS assay to identify small molecule antagonists of the peroxisome proliferator-activated receptor gamma (PPARg) signaling pathway - cell viability counter screen (AID 743194). Note: nearly all actives have a fitted effect of over 55% in size. The note with it: Potency: co-treated with 50 nM rosiglitazone. The essentials:
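Viability was measured as CellTiter-Glo luminescence in GeneBLAzer PPARg UAS-bla HEK293H cells. These cells had been exposed 17 h at 37 C to compounds together with rosiglitazone at 50 nM final, with the beta-lactamase readout taken in the same wells.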

The nature of assay [4]: qHTS assay for small molecule agonists of the antioxidant response element (ARE) signaling pathway - cell viability counter screen (AID 743203; calls by dose curve; note: nearly all actives have a fitted effect of over 55% in size). The essentials:
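CellSensor ARE-bla HepG2 cells, 2,000 per well, rested 5 hrs at 37C/5% CO2, then exposed to compound in DMSO for 16 hrs; viability read as CellTiter-Glo luminescence after 30 min at room temperature, in the reporter wells.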

Assay [5] can be described thus: qHTS assay for small molecule activators of the heat shock response signaling pathway - cell viability counter screen (AID 743209). Note: nearly all actives have a fitted effect of over 50% in size. Put shortly: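 CellSensor HSE-bla HeLa cells, plated overnight at 37 C/5% CO2, were exposed to compounds in DMSO for 5 h at 37 C. Viability was then read in the same wells by CellTiter-Glo luminescence after 30 min at room temperature.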

Assay [6] can be described thus: qHTS assay for small molecule activators of the heat shock response signaling pathway (AID 743210; active = well fitted activation curve with a large enough effect in the signal ratio in the repeat runs, with a control signal flat, not every such curve was filed as active; the % refers to the signal ratio;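 note: HeLa cells with beta-lactamase reporter driven by heat shock elements; series mostly up to about 63 µM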). Put shortly:
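In HSE-bla HeLa cells, 5 h compound incubation (37 C) precedes addition of LiveBLAzer B/G substrate; after 2.5 h at room temperature, fluorescence intensity indicates reporter induction.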

The nature of assay [7]: qHTS assay to identify small molecule antagonists of the peroxisome proliferator-activated receptor delta (PPARd) signaling pathway - cell viability counter screen (AID 743213). Note: nearly all actives have a fitted effect of over 50% in size. Put shortly:
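HEK293H cells with the PPARd UAS-bla reporter, co-treated 17 h at 37 C with compounds and L165041 (300 nM final), were lysed with CellTiter-Glo. Luminescence indicated viable cell content.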

For assay [8], the target named is Peroxisome proliferator-activated receptor delta (Homo sapiens) (UniProt Q03181). Put plainly: qHTS assay to identify small molecule antagonists of the peroxisome proliferator-activated receptor delta (PPARd) signaling pathway (AID 743215; active = well fitted inhibition curve with a large enough effect in the signal ratio in the repeat runs, not every such curve was filed as active; the % refers to the signal ratio;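 note: cells stimulated with agonist L165041 at 300 nM final during compound exposure; series mostly up to about 62 µM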). The essentials: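 PPARd UAS-bla HEK293H cells were pre-incubated 5 h at 37 C, then given test compounds in DMSO plus agonist L165041 (300 nM final). After 17 h at 37 C, beta-lactamase FRET substrate was added; fluorescence read after 2 h at room temperature.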

A short description of assay [9]: qHTS assay to identify small molecule agonists of the farnesoid-X-receptor (FXR) signaling pathway - cell viability counter screen (AID 743218). Note: nearly all actives have a fitted effect of over 45% in size. Note: potency is the fitted concentration of half-maximal effect. Put shortly:
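FXR-UAS-bla HEK 293T cells, plated 5 h at 37 C, were exposed to compounds for 16 h at 37 C. CellTiter-Glo was then added to the same wells as the bla readout; luminescence read after 30 min at room temperature.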

In assay [10] the target is Vitamin D3 receptor (Homo sapiens) (UniProt P11473). Put plainly: qHTS assay to identify small molecule agonists of the vitamin D receptor (VDR) signaling pathway (AID 743222; calls by dose curve). Put shortly: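 VDR-bla cells were plated 4 h at 37C/5% CO2, then exposed to compounds in DMSO for 16 h. After LiveBLAzer B/G FRET substrate addition and 2 h at room temperature, beta-lactamase reporter fluorescence was read.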

Assay [11] has the same target. As to the kind of experiment: qHTS assay to identify small molecule antagonists of the vitamin D receptor (VDR) signaling pathway (AID 743223; active = well fitted inhibition curve with a large enough effect in the signal ratio in the repeat runs, not every such curve was filed as active; the % refers to the signal ratio). Put shortly:
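Antagonist mode: compound added to VDR-bla cells alongside agonist 1alpha,25-dihydroxyvitamin D3 (3 nM final), incubation 16 h at 37C. Read-out is LiveBLAzer FRET fluorescence, 2 h at room temperature.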

The nature of assay [12]: qHTS assay to identify small molecule agonists of the vitamin D receptor (VDR) signaling pathway - cell viability counter screen (AID 743224). Note: series mostly up to about 63 µM; nearly all actives have a fitted effect of over 50% in size. Put shortly:
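VDR-bla cells were preincubated 4 h at 37C/5% CO2, then exposed to compounds for 16 h. After the 2 h room-temperature bla FRET read, CellTiter-Glo was added to the same wells and luminescence read after 30 min.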

Assay [13] addresses Peroxisome proliferator-activated receptor gamma (Homo sapiens) (UniProt P37231). As to the kind of experiment: qHTS assay to identify small molecule agonists of the peroxisome proliferator-activated receptor gamma (PPARg) signaling pathway (AID 743094; active = well fitted activation curve with a large enough effect in the signal ratio in the repeat runs, not every such curve was filed as active; the % refers to the signal ratio). The essentials: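 GeneBLAzer PPARg UAS-bla HEK293H cells carrying a stably integrated beta-lactamase reporter were pre-incubated 5 h at 37C, then exposed to compounds in DMSO for 17 h at 37C; LiveBLAzer B/G FRET substrate was added for 1 h at room temperature and fluorescence read.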

Assay [14] shares this target. As to the kind of experiment: qHTS assay to identify small molecule antagonists of the peroxisome proliferator-activated receptor gamma (PPARg) signaling pathway (AID 743191; calls by dose curve; note: series mostly up to about 63 µM; nearly all actives have a fitted effect of over 30% in size). The essentials: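 Beta-lactamase reporter under UAS control in HEK293H PPARg-bla cells; compound treatment 17 h at 37C. Read-out: fluorescence intensity after 1 h room-temperature incubation with LiveBLAzer B/G FRET substrate.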

Assay [15] can be described thus: qHTS assay for small molecule agonists of the antioxidant response element (ARE) signaling pathway (AID 743202; active = well fitted activation curve with a large enough effect in the signal ratio in the repeat runs, not every such curve was filed as active; the % refers to the signal ratio; note: potency is the fitted concentration of half-maximal effect). Put shortly:
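An ARE-responsive beta-lactamase gene stably integrated in HepG2 cells serves as reporter. After 5 h plating and 16 h compound incubation at 37 C, fluorescence of the B/G FRET substrate was measured.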

Assay [16] is described as follows: qHTS assay to identify small molecule agonists of the peroxisome proliferator-activated receptor delta (PPARd) signaling pathway - cell viability counter screen (AID 743211). Note: nearly all actives have a fitted effect of over 55% in size. Note: potency is the fitted concentration of half-maximal effect. Put shortly:
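Viability was measured as CellTiter-Glo luminescence (30 min, room temperature) in the same wells as the beta-lactamase readout. GeneBLAzer PPARd UAS-bla HEK293H cells received compound after 5 h plating and were incubated 17 h at 37 C.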

The target of assay [17] is Peroxisome proliferator-activated receptor delta (Homo sapiens) (UniProt Q03181). As to the kind of experiment: qHTS assay to identify small molecule agonists of the peroxisome proliferator-activated receptor delta (PPARd) signaling pathway (AID 743212; calls by dose curve). Put shortly: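 HEK293H UAS-bla reporter cells, human PPARd system; compounds delivered in DMSO after 5 h plating, then at 37 C. Beta-lactamase FRET read, 2 h RT substrate step.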

A short description of assay [18]: qHTS assay to identify small molecule antagonists of the farnesoid-X-receptor (FXR) signaling pathway - cell viability counter screen (AID 743221; active = well fitted cell-killing curve with a large enough effect in the repeat runs, not every such curve was filed as active; note: nearly all actives have a fitted effect of over 50% in size). Put shortly: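 Cytotoxicity counter screen run in the FXR-bla reporter wells: HEK 293T cells exposed to compound with 50 uM (final) chenodeoxycholic acid for 16 h, 37 C, then viability measured by CellTiter-Glo luminescence after 30 min, room temperature.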

Assay [19] concerns the target Bile acid receptor (Homo sapiens) (UniProt Q96RI1). Put plainly: qHTS assay to identify small molecule antagonists of the farnesoid-X-receptor (FXR) signaling pathway (AID 743217; active = well fitted inhibition curve with a large enough effect in the signal ratio in the repeat runs, not every such curve was filed as active; the % refers to the signal ratio). Put shortly:
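FXR-UAS-bla HEK 293T cells pre-incubated 5 h at 37 °C, then exposed to compounds with chenodeoxycholic acid (50 uM final) for 16 h at 37 °C. Beta-lactamase reporter read by LiveBLAzer B/G FRET substrate fluorescence after 2 h at room temperature.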

Assay [20] shares this target. As to the kind of experiment: qHTS assay to identify small molecule agonists of the farnesoid-X-receptor (FXR) signaling pathway (AID 743220; active = well fitted activation curve with a large enough effect in the signal ratio in the repeat runs, not every such curve was filed as active; the % refers to the signal ratio). Put shortly:
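Beta-lactamase reporter under UAS control in GeneBLAzer FXR HEK 293T cells (5000/well) measured with LiveBLAzer FRET substrate after 2 h at room temperature. Compound exposure lasted 16 h at 37C.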

Molecules are shown by their SMILES. Records with an inconclusive call do not appear. Active and inactive are the calls of the source. Unless noted, calls come from the whole dose curve; as a rule, active = well fitted curve in the direction sought with a large enough effect in the repeat runs; inconclusive = weak or mixed curves; inactive = no such curve, though single readings can be large; an effect the other way counts as inactive or inconclusive.

Sequence of Bile acid receptor (Homo sapiens) (Q96RI1 whole entry, looked up): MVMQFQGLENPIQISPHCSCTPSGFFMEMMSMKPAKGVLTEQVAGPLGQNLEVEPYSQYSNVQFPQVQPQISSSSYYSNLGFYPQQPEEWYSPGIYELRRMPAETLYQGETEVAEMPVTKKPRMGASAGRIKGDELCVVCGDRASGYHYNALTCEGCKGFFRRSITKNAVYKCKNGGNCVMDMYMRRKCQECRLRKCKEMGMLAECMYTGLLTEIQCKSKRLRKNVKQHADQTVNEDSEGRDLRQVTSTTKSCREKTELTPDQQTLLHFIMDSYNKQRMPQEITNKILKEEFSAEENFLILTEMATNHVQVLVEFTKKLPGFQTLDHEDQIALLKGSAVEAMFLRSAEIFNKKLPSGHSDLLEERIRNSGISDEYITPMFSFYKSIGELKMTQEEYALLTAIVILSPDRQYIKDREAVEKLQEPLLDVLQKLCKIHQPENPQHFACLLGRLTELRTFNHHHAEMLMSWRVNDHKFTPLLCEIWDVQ
Sequence of Vitamin D3 receptor (Homo sapiens) (P11473 whole entry, looked up): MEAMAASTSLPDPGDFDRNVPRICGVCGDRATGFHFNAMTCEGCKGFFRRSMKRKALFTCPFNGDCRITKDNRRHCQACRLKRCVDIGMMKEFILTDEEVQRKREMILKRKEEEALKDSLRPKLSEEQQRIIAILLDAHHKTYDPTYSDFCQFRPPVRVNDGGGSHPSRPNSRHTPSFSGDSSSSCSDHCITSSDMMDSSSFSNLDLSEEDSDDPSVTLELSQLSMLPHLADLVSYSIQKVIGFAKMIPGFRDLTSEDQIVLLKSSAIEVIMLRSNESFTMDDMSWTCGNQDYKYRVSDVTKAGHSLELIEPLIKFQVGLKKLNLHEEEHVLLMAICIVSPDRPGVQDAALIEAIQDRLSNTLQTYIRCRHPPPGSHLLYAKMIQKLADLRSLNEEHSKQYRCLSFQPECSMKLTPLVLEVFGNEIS
Sequence of Peroxisome proliferator-activated receptor gamma (Homo sapiens) (P37231 whole entry, looked up): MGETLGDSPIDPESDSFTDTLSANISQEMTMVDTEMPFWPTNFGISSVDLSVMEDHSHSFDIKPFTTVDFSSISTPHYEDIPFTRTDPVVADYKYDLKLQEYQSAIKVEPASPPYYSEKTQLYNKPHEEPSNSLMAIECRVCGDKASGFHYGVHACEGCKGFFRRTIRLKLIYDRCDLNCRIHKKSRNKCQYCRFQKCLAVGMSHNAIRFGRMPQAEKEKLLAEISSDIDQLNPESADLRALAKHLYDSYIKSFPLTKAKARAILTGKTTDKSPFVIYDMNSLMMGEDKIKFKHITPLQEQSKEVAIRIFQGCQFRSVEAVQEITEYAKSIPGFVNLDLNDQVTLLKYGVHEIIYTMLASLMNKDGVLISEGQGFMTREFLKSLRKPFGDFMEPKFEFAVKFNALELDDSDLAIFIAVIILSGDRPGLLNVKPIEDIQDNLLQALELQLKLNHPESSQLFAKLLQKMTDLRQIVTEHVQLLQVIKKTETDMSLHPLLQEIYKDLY
Sequence of Aryl hydrocarbon receptor (Homo sapiens) (P35869 whole entry, looked up): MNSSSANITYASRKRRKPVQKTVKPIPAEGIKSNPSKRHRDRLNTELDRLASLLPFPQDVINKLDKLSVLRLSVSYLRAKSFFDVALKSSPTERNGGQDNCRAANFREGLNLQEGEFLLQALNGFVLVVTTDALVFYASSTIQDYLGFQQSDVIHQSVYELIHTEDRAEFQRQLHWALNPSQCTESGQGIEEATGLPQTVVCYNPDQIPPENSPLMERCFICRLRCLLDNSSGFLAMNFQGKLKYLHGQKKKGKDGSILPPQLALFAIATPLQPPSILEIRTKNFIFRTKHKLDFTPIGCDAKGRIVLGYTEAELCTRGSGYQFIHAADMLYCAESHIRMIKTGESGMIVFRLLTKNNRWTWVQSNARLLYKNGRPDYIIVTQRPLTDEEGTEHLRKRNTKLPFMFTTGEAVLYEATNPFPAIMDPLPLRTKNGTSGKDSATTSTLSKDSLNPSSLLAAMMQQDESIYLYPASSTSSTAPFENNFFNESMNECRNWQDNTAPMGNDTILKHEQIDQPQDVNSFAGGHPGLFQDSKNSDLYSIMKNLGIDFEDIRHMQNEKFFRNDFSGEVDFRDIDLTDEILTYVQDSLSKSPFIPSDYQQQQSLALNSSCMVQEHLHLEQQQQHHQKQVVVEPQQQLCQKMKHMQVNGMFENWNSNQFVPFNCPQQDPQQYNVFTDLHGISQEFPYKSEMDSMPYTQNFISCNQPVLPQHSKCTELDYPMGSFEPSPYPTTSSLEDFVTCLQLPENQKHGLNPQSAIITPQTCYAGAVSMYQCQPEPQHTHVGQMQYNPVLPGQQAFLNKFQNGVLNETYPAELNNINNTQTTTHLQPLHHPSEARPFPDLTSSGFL
Sequence of Peroxisome proliferator-activated receptor delta (Homo sapiens) (Q03181 whole entry, looked up): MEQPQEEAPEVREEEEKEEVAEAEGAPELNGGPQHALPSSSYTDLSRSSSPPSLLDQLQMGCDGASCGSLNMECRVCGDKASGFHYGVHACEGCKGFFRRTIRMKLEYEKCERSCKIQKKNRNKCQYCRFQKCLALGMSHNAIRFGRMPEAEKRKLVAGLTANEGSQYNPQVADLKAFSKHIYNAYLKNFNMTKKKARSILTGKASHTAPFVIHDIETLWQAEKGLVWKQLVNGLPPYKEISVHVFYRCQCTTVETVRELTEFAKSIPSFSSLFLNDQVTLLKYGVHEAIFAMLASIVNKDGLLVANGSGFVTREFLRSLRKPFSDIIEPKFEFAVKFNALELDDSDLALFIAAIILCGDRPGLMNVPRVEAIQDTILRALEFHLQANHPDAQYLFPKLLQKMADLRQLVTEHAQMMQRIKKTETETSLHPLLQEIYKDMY

Turning to `CC(Oc1ccc(Oc2ncc(C(F)(F)F)cc2Cl)cc1)C(=O)O` (stereo not given), the Potency entry in [1], in assay [3], in assay [4], in assay [5] and in assay [12] was “inactive” throughout. Moreover, the outcome in [2], in assay [6], in [7], in [8], in assay [10] and in assay [11] was inactive. Further, in assay [9], the Potency was 21.9 µM (active).
Consider `N#Cc1ccncc1`, for which the Potency entry in [1], in assay [14], in [15], in assay [4], in assay [5] and in [16] was “inactive” in each case. Besides, the Potency result in [12] is “inactive”. The outcome in [13], in assay [6], in [17], in assay [7], in [8] and in assay [18] was inactive. The result in [10] was inactive.
For the molecule `[Cl][Sn]([Cl])([Cl])[Cl]`, the Potency result in assay [1], in [3], in assay [4], in [5], in assay [16] and in [9] was “inactive” in each case. The Potency result in assay [12] is “inactive”. The molecule was classed as inactive in [2], in [6], in [17], in [7], in assay [18] and in [10].
Consider `CC(C)(C)NCC(O)c1cc(Cl)c(N)c(Cl)c1` (stereo not given), for which the Potency entry in assay [1], in [14], in [3], in assay [15], in [4] and in [5] was “inactive” in each case. Besides, the Potency entry in [16], in assay [19], in [9] and in [12] was “inactive” in each case. In addition, the outcome in [13], in assay [6], in assay [17], in assay [20], in assay [18] and in [11] was inactive.
As for `CCCCOC(=O)c1ccccc1N`, the Potency entry in assay [1], in assay [3], in assay [4], in assay [5], in assay [16] and in [19] was “inactive” throughout. Moreover, the Potency result in assay [9] and in assay [12] was “inactive” in each case. Also, the result in [2], in assay [6], in assay [7], in assay [8], in [20] and in [18] was inactive. Besides, the molecule was called inactive in assay [11].
With `c1coc(-c2nc3ccccc3[nH]2)c1`, the Potency in assay [1] is 30.6 µM (active). For the same molecule, the molecule was called inactive in assay [13], in [6], in assay [17], in assay [7], in assay [18] and in assay [11]. Besides, the Potency entry in assay [14], in assay [3], in [15], in assay [4], in assay [5] and in assay [9] was “inactive” each time. Moreover, in assay [12], the Potency result is “inactive”.
For the molecule `CC1=C(C(=O)Nc2ccccc2)S(=O)(=O)CCO1`, the Potency entry in assay [1], in assay [4] and in [5] was “inactive” in each case. Also, the molecule was classed as inactive in assay [2]. For the same molecule, the results for the Potency in assay [15] and in assay [16] were 1.93 µM (active) and 54.9 µM (active), respectively.
For the molecule `CCC1(c2ccccc2)C(=O)NC(=O)NC1=O`, the Potency result in assay [1], in assay [14], in [3], in assay [5], in [16] and in assay [9] was “inactive” throughout. For the same molecule, in assay [12], the Potency result is “inactive”. Further, the result in [13], in assay [6], in assay [17], in assay [7], in assay [8] and in assay [18] was inactive. Also, the molecule was called inactive in [10] and in assay [11].
